The text below walks through data of PubChem BioAssay (NCATS).

Inconclusive results are not listed. Calls of active or inactive are those of the source. Calls follow the shape of the full dose curve.
% is scaled to controls: 0 for no effect and ±100 for the full control effect.

The first experiment can be described thus: Primary qHTS for inhibitors of MERS-S pseudo-typed particle cell entry (AID 1479149). Also: nearly all actives have a fitted effect of over 60% in size. As to conditions: MERS-S pseudotyped particle entry, luciferase; series mostly up to 57.1 µM; activity change, negative = inhibition: at the top concentration.
Consider `O=C1OC(c2ccc(O)cc2)(c2ccc(O)cc2)c2ccccc21`, for which the “activity change, negative = inhibition” value was 1.07% (inactive).
For the molecule `CCC1NC(=O)c2cc(S(N)(=O)=O)c(Cl)cc2N1` (centres undefined), the molecule was called inactive.
`CCCCNc1ccc(C(=O)OCCN(C)C)cc1`: the molecule was classed as inactive.
As to `CCOC(=O)c1cc(=O)c2c(OCC(COc3cccc4oc(C(=O)OCC)cc(=O)c34)OC(=O)[C@@H](N)CCCCN)cccc2o1`, the molecule was called inactive.
Still for that read-out and setting: the same measure for `O=C(OCC(O)CO)c1ccccc1Nc1ccnc2c(C(F)(F)F)cccc12` (centres undefined): “inactive”.
For `Nc1ccn([C@H]2CC[C@@H](CO)O2)c(=O)n1`, the “activity change, negative = inhibition” value was -14.4% (inactive).

A further experiment in a line: Primary qHTS for Vero E6 cytotoxicity: counterscreen for inhibitors of SARS-S pseudo-typed particle cell entry (AID 1479150). Particulars: cell viability; series mostly up to 57.1 µM; activity change, negative = cytotoxicity: at the top concentration.
For the molecule `Cc1ccc(N(CC2=NCCN2)c2cccc(O)c2)cc1`, the result was inactive.
Take `CCc1oc2ccccc2c1C(=O)c1cc(Br)c(O)c(Br)c1`: the call was inactive.
With `CC(=O)OCC(=O)Nc1cc(C#N)cc(NC(=O)COC(C)=O)c1Cl`, the “activity change, negative = cytotoxicity” value was -1.84% (inactive).
For the molecule `O=C(OCc1ccccc1)c1ccc(O)cc1`, the “activity change, negative = cytotoxicity” value was -8.26% (inactive).
With `COC1=C(OC)C(=O)C(CCCCCCCCCCO)=C(C)C1=O`, the molecule was called inactive.
Still for that read-out and setting: as for `CCCC(=O)O[C@]1(C(=O)CC)CC[C@H]2[C@@H]3CCC4=CC(=O)CC[C@]4(C)[C@H]3[C@@H](O)C[C@@]21C`, the entry is “inactive”; as for `CC(=O)OCC(=O)NCCCOc1cccc(CN2CCCCC2)c1`, “inactive”.
As for `CCN(CC)CCOC(=O)C(Cc1cccc2ccccc12)CC1CCCO1` (centres undefined), the “activity change, negative = cytotoxicity” value is -22.6% (inactive).
Consider `CN(C)CC[C@@H](c1ccc(Cl)cc1)c1ccccn1`, for which the “activity change, negative = cytotoxicity” value was 3.69% (inactive).
Turning to `Cn1cc(C(=O)[C@@H]2CCc3nc[nH]c3C2)c2ccccc21`, the outcome was inactive.
As for `CCCCCCCCCCCCOS(=O)(=O)O`, the “activity change, negative = cytotoxicity” value was -5.32% (inactive).
On the same count and under the same terms, as for `CCOC(=O)c1ccc(OC(=O)CCCCCN=C(N)N)cc1`, the figure is -8.66% (inactive); as for `O=c1oc2c(O)c(O)cc3c(=O)oc4c(O)c(O)cc1c4c23`, -0.535% [at 26.4 µM] (inactive).
As to `CCCCCCOC(=O)NC(=N)c1ccc(NCc2nc3cc(C(=O)N(CCC(=O)OCC)c4ccccn4)ccc3n2C)cc1`, the molecule was called inactive.
On the same count and under the same terms, as for `CCOC(=O)[C@H](CCc1ccccc1)N[C@@H](C)C(=O)N(CC(=O)O)C1Cc2ccccc2C1`, the entry is “inactive”; as for `C1CCN2C[C@@H]3C[C@@H](CN4CCCC[C@@H]34)[C@H]2C1`, “inactive”.
For `CCN(CC)CCOc1ccccc1C(=O)CCc1ccccc1`, the “activity change, negative = cytotoxicity” value was 0.863% (inactive).
Regarding `Cc1c(-c2ccccc2)oc2c(C(=O)OCCN3CCCCC3)cccc2c1=O`, the outcome was inactive.
Same read-out and setting: the same measure for `CN(C)CCN1C(=O)c2ccccc2N(C)c2ccccc21`: “inactive”; for `CCCCCCCCCCCCCCCCC(C(=O)O)C(O)(CC(=O)O)C(=O)O` (centres undefined): “inactive”.
Consider `C[C@@H](C1=C(CCN(C)C)Cc2ccccc21)c1ccccn1`, for which the “activity change, negative = cytotoxicity” value is -1.2% (inactive).
Consider `CCOc1ccccc1O[C@H](c1ccccc1)[C@H]1CNCCO1`, for which the “activity change, negative = cytotoxicity” value is -5.44% (inactive).
In the case of `C=C1c2cccc(O)c2C(O)=C2C(=O)[C@]3(O)C(O)=C(C(N)=O)C(=O)[C@@H](N(C)C)[C@@H]3[C@@H](O)[C@H]12`, the outcome was inactive.
Same read-out and setting: as for `CCOCCn1c(N2CCCN(C)CC2)nc2ccccc21`, the entry is “inactive”; as for `CN(C)CCN(Cc1ccccc1)c1ccccn1`, “inactive”; as for `OC(CCN1CCCCC1)(c1ccccc1)c1ccccc1`, “inactive”.
The same measure, in the same setting: as for `COc1cc(NS(=O)(=O)c2ccc(N)cc2)ncn1`, the entry is “inactive”.
In the case of `C[C@@H]1CCC[C@H](C)N1CCCC(O)(c1ccccc1)c1ccccn1` (some centres undefined), the outcome was inactive.
On to `CCN[C@@H]1C[C@H](N)[C@@H](OC2OC(CN)=CCC2N)[C@H](O)[C@H]1O[C@H]1OC[C@](C)(O)[C@H](NC)[C@H]1O` (some centres undefined), for which the activity change, negative = cytotoxicity is -4.98% [at 0.573 µM] (inactive).
Same read-out and setting: as for `COc1ccc(C(Cl)=C(c2ccc(OC)cc2)c2ccc(OC)cc2)cc1`, the figure is 1.33% (inactive).
In the case of `CN(C)CCC(c1ccccc1)c1ccccn1` (centres undefined), the call was inactive.
Same read-out and setting: as for `CC1CC(=O)NN=C1c1ccc(NCC(C)(C)NCC(O)COc2cc(Cl)ccc2C#N)cc1` (centres undefined), the entry is “inactive”.
For `O=C1OC(c2ccc(O)cc2)(c2ccc(O)cc2)c2ccccc21`, the call was inactive.
In the case of `CCC1NC(=O)c2cc(S(N)(=O)=O)c(Cl)cc2N1` (centres undefined), the result was inactive.
Take `CCCCNc1ccc(C(=O)OCCN(C)C)cc1`: the outcome was inactive.
Still for that read-out and setting: the same measure for `CCOC(=O)c1cc(=O)c2c(OCC(COc3cccc4oc(C(=O)OCC)cc(=O)c34)OC(=O)[C@@H](N)CCCCN)cccc2o1`: “inactive”; for `O=C(OCC(O)CO)c1ccccc1Nc1ccnc2c(C(F)(F)F)cccc12` (centres undefined): “inactive”.
As for `Nc1ccn([C@H]2CC[C@@H](CO)O2)c(=O)n1`, the molecule was called inactive.
